Data taken from PubChem BioAssay (NCATS).
Results filed as inconclusive are left out. A call without a number means that no potency is given here. Active and inactive are the calls of the source. Calls follow the shape of the dose curve; as a rule, active = well fitted curve in the direction sought with a large enough effect; inconclusive = small, poorly fitted or top-dose-only effect, or another doubt; inactive = no such curve, though single readings can be large; an effect the other way counts as inactive or inconclusive. Numbered stars: 1 amine (or outer) side, 2 acyl side, 3 side chain; on linkers, the order of the positions; unused ones are H or OH. Square brackets hold non-standard residues; d marks the D form. Peptide text beside a SMILES is read from it. X1 = CCCCCCCCCC(=O)[C@H](C(=O)[*:2])[C@@H]1CNC(=O)[C@@H](N[*:1])CS1

Key:
[1] = test system: Zika virus NS2B-NS3 protease (linked construct); experiment: Primary screen NINDS Rhodamine qHTS for Zika virus inhibitors (AID 1347160); also: nearly all actives have a fitted effect of over 55% in size; also: potency is read from the fitted curve at half-maximal effect
How it was run: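 Each compound, titrated, sat 15 min with 25 nM linked protease before 1.5 microM Rhodamine110 substrate went in. Fluorescence gain over the next 15 min, in pH 8.0 Tris with Tween 20, gave Hill-fitted curves.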

[2] = OV-KATE Cancer Cell Toxicity qHTS against the NCATS CANVASS Library (AID 1347345); also: potency is read from the fitted curve at half-maximal effect
How it was run: (§1)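 Viability read-out: CellTiter-Glo luminescence after 72 h compound exposure at 37 °C/5% CO2. Cells plated at 1000/well, 4 h pre-incubation; 11-point titration. Bortezomib served as control.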

[3] = HPAF-II Cancer Cell Toxicity qHTS against the NCATS CANVASS Library (AID 1347346); also: nearly all actives have a fitted effect of over 55% in size; also: potency is read from the fitted curve at half-maximal effect
How it was run: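 First, HPAF-II cells are plated (1000 cells/well) and held 4 h at 37 degrees C. Next, compounds are pin-transferred as an 11-point series. After 72 h, CellTiter-Glo is added and luminescence measured.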

[4] = UWB1.289 Cancer Cell Toxicity qHTS against the NCATS CANVASS Library (AID 1347347); also: nearly all actives have a fitted effect of over 60% in size; also: potency is read from the fitted curve at half-maximal effect
How it was run: as §1

[5] = Panc-1005 Cancer Cell Toxicity qHTS against the NCATS CANVASS Library (AID 1347349); also: nearly all actives have a fitted effect of over 60% in size; also: potency is read from the fitted curve at half-maximal effect
How it was run: as §1

[6] = SW1088 Cancer Cell Toxicity qHTS against the NCATS CANVASS Library (AID 1347350); also: nearly all actives have a fitted effect of over 75% in size; also: potency is read from the fitted curve at half-maximal effect
How it was run: as §1

[7] = COV-362 Cancer Cell Toxicity qHTS against the NCATS CANVASS Library (AID 1347352); also: potency is read from the fitted curve at half-maximal effect
How it was run: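 First, 1000 cells go into each well and rest for 4 hours. Next, an 11-point dilution range is pinned in. Plates then incubate 72 hours before CellTiter-Glo addition and luminescence reading.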

[8] = HEK293 18hr Apoptosis Induction qHTS against the NCATS CANVASS Library (AID 1347357)
How it was run: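 Cells seeded at 500/well in DMEM + 10% FBS. Compounds pinned, 11 concentrations. 18 h, 37 degrees C/5% CO2. Caspase-Glo 3/7 added, 15 min RT dark, luminescence read.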

[9] = HEK293 24hr Apoptosis Induction qHTS against the NCATS CANVASS Library (AID 1347359)
How it was run: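 HEK293 cells (500/well, DMEM + 10% FBS) were exposed to compounds in an 11-point series for 24 hours at 37 degrees C, then caspase-3/7 activity was read by Caspase-Glo DEVD luciferase luminescence after 15 min.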

[10] = HEK293 12hr Apoptosis Induction qHTS against the NCATS CANVASS Library (AID 1347361); also: potency is read from the fitted curve at half-maximal effect
How it was run: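 Cells are seeded, dosed with an 11-point compound series and incubated 12 hours. Caspase-3/7 activity is detected by luminescent DEVD-substrate reagent after 15 minutes at room temperature.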

[11] = target: Luciferin 4-monooxygenase (Photinus pyralis) (UniProt P08659); experiment: Firefly luciferase counterscreen qHTS: Assay Interference Panel against the NCATS CANVASS Library (AID 1347363); also: potency is read from the fitted curve at half-maximal effect
How it was run: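 Purified P. pyralis luciferase was added to compounds (11-point series) preincubated 15 min at room temperature with substrate containing 0.013 mM D-luciferin and 0.013 mM ATP; luminescence was read after 5 min.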

[12] = KB-3-1 Cancer Cell Toxicity qHTS against the NCATS CANVASS Library (AID 1347366); also: nearly all actives have a fitted effect of over 75% in size; also: potency is read from the fitted curve at half-maximal effect
How it was run: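 Luminescence from CellTiter-Glo (10 min, room temperature) measured KB-3-1 viability after 72 hr compound exposure at 37C. Cells were seeded at 500/well and tested in an 11-point series.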

[13] = MCF7 Cancer Cell Toxicity qHTS against the NCATS CANVASS Library (AID 1347369); also: potency is read from the fitted curve at half-maximal effect
How it was run: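 Cells seeded at 500/well, then compound pinned. Plates incubated 72 hr at 37C, 5% CO2. CellTiterGlo added; luminescence read.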

[14] = qHTS for ATAD5 Antagonist screened against the NCATS CANVASS Library (AID 1347370); also: nearly all actives have a fitted effect of over 65% in size; also: potency is read from the fitted curve at half-maximal effect
How it was run: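 Compounds (11-point) co-dosed with 10 µM 5-FUrd for 16 h at 37 °C onto HEK293T-ATAD5 luciferase reporter cells. Viability measured by CellTiter-Fluor fluorescence, then ATAD5 reporter signal by luminescence.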

[15] = J3T Cancer Cell Toxicity qHTS against the NCATS CANVASS Library (AID 1347371); also: potency is read from the fitted curve at half-maximal effect
How it was run: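 Luminescence from CellTiterGlo, reporting cellular ATP, serves as the viability measure after 72 hr compound treatment of J3T canine glioma cells seeded at 500 cells/well.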

[16] = target: Nuclear receptor subfamily 1 group I member 3 (Homo sapiens) (UniProt Q14994); experiment: qHTS for Constitutive Androstane Receptor (CAR) Agonist screened against the NCATS CANVASS Library (AID 1347373);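 also: every well also contained 1.5 µM PK11195 alongside the test compound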
How it was run: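 Cells were plated and allowed to attach for 4hr, then dosed with compound in an 11-point series alongside 1.5uM PK11195. After 24hr at 37C, viability was measured fluorometrically and CAR-driven CYP2B6 reporter luminescence was recorded.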

[17] = 10-beta competent E. coli microbial cell viability qHTS against the NCATS CANVASS Library (AID 1347376); also: series mostly up to about 46 µM
How it was run: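 Bacterial suspension diluted to 0.2 OD was dosed with compounds, 11-point series, then held overnight at 37C. BacTiter-Glo reagent was added, and after 20 min at room temperature ATP-dependent luminescence was measured.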

[18] = qHTS for Inflammasome Signaling Inhibitors: IL-1-beta AlphaLISA screen against the NCATS CANVASS Library (AID 1347379);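 also: human THP-1 cells primed with LPS then triggered with ATP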
How it was run: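 Secreted IL-1B from human THP-1 cells quantified by AlphaLISA 16 hr after compound addition (final up to 57.5 uM). A 1 hr compound pretreatment preceded inflammasome activation with 250 ng/mL LPS plus 1.25 mM ATP (final).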

[19] = Inflammasome Signaling qHTS Counterscreen: IL-1-beta AlphaLISA counterscreen against the NCATS CANVASS Library (AID 1347381);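 also: cell-free check with purified IL-1β in medium and no THP-1 cells; series mostly up to about 57 µM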
How it was run: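 Purified IL-1-beta (4 pg/well) + compound, 11-pt conc. series; acceptor beads 6 ug/mL + biotin-Ab 0.6 nM final, 1 h RT; SA-donor 24 ug/ml final, 30 min dark RT; read ex 680/em 615.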

[20] = Vero-766 cells viability qHTS against the NCATS CANVASS Library: Counterscreen for Zika virus inhibition assay (AID 1347394); also: nearly all actives have a fitted effect of over 60% in size; also: potency is read from the fitted curve at half-maximal effect
How it was run: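 Vero 766, no virus; 1000 cells/well; o/n attach; cpd 11-pt; 72 h, 37C, 5% CO2; CTG luminescence; cell-free media wells = 100% inhibition.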

Sequence of Nuclear receptor subfamily 1 group I member 3 (Homo sapiens) (Q14994 whole entry, looked up): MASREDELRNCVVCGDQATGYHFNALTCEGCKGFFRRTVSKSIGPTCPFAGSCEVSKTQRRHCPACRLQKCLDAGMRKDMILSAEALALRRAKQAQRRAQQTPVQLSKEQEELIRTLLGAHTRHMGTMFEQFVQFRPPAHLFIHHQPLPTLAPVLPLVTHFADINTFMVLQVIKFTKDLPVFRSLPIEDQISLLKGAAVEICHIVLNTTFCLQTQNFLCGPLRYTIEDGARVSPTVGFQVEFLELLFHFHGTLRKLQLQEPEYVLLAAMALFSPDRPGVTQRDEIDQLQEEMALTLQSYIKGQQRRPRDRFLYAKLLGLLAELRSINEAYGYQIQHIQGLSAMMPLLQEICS
Sequence of Luciferin 4-monooxygenase (Photinus pyralis) (P08659 whole entry, looked up): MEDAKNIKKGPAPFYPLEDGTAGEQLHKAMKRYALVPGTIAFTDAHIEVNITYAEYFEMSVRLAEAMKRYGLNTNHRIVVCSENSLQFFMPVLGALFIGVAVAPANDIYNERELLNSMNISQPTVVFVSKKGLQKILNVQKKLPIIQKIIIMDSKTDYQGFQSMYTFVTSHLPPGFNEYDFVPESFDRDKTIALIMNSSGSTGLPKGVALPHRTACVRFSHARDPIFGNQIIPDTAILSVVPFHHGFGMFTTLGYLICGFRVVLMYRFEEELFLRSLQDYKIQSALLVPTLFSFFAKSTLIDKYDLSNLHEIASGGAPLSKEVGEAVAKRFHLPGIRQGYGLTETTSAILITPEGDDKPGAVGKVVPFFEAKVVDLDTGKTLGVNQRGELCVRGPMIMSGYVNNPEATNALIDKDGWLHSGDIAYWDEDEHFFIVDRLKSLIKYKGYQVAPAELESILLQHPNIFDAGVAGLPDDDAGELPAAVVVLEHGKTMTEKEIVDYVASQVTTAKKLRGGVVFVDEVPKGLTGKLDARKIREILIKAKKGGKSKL

Compound | Potency [1] | Potency [2] | Potency [3] | Potency [4] | Potency [5] | Potency [6] | Potency [7] | Potency [8] | Potency [9] | Potency [10] | Potency [11] | Potency [12] | Potency [13] | Potency [14] | Potency [15] | outcome [16] | outcome [17] | Potency [18] | outcome [19] | Potency [20]
OCc1ccc2ocnc2c1 | inactive | inactive | inactive | inactive | inactive | inactive | inactive | inactive | inactive | inactive | inactive | inactive | inactive | inactive | inactive | inactive | inactive | inactive | inactive | inactive
CCCCCCCCCC(=O)[C@@H]1C(=O)N[C@@H](CC(C)C)C(=O)N[C@H](C)C(=O)N2CCC[C@H]2C(=O)N[C@@H](C(C)C)C(=O)N[C@H]2CS[C@H]1CNC2=O (cyclo(L[dA]PV[X1])) | 4.4 µM (active) | inactive | inactive | inactive | inactive |  | inactive | inactive | inactive | inactive | inactive | inactive | inactive | inactive | inactive | inactive | inactive | inactive | inactive | inactive
COc1cc(/C=C2/C(=O)N(c3ccc(O)cc3C(=O)O)[C@H](c3ccc(O)c(OC)c3)C2C(=O)Nc2ccc(O)cc2C(=O)O)ccc1O (stereo partly specified) | 6.97 µM (active) | inactive | inactive | inactive | inactive | inactive | inactive | inactive | inactive | inactive | inactive | inactive | inactive | inactive | inactive | inactive | inactive | inactive | inactive | inactive
C[C@@H]1O[C@H](c2c(O)cc(O)c3c(=O)cc(-c4ccc(O)cc4)oc23)[C@H](O)[C@H](O)[C@H]1O | 34.9 µM (active) | inactive | inactive | inactive | inactive | inactive | inactive | inactive | inactive | inactive | inactive | inactive | inactive | inactive | inactive | inactive | inactive | inactive | inactive | inactive
CN1CC[C@]2(c3cccc4c3N[C@@H]3N(C)CC[C@]43[C@@]34CCN(C)[C@@H]3Nc3ccccc34)c3ccccc3N[C@H]12 | inactive | 14.9 µM (active) | 18.8 µM (active) | 18.8 µM (active) | 16.8 µM (active) |  | 13.3 µM (active) |  | inactive | inactive | inactive | 16.6 µM (active) | 9.31 µM (active) | inactive | 7.43 µM (active) | inactive | inactive | 24.3 µM (active) | inactive | 26.3 µM (active)
C=C(C)[C@@H]1CC[C@]2(C)CC[C@]3(C)[C@H](CC[C@@H]4[C@@]5(C)CC[C@H](O)C(C)(C)[C@@H]5CC[C@]43C)[C@@H]12 | inactive | inactive | inactive |  | inactive | inactive | inactive | inactive | inactive | inactive | inactive | inactive | inactive | inactive | inactive | inactive | inactive | inactive | inactive | inactive
C/C=C/C(=O)[C@@H](C)C1=CC(=O)C2=C(O[C@@]34CC[C@H](O)C(C)(C)[C@@H]3CC[C@H](C)[C@@]4(C)C2)C1=O | 49.3 µM (active) | 8.38 µM (active) | 3.75 µM (active) | 21.1 µM (active) | 4.21 µM (active) | 7.49 µM (active) |  |  |  | 9.35 µM (active) | inactive | 20.9 µM (active) | 13.1 µM (active) | 7.41 µM (active) | 5.26 µM (active) | inactive | inactive | 3.43 µM (active) | inactive | 18.6 µM (active)
CCCCCCCCCCCCCCCC(=O)OC/C=C(\C)CCCC(C)CC(C)C(C)C (stereo unspecified) | 55.3 µM (active) | inactive | 0.298 µM (active) | inactive |  | inactive | inactive | inactive | inactive | inactive | inactive | inactive | inactive | inactive | inactive | inactive | inactive | inactive | inactive | inactive
CC1(C)CC[C@]2(C(=O)O)CC[C@]3(C)C(=CC[C@@H]4[C@@]5(C)C[C@@H](O)[C@H](O)C(C)(C)[C@@H]5CC[C@]43C)[C@@H]2C1 | 19.6 µM (active) | inactive | inactive | 11.8 µM (active) |  | 14.9 µM (active) | inactive | inactive | inactive | inactive | inactive | inactive | inactive | inactive | inactive | inactive | inactive | inactive | inactive | 
COc1ccc(/C=C2\COc3cc(O)ccc3C2=O)cc1 | 22 µM (active) | inactive | inactive | inactive |  |  | inactive | inactive | inactive | inactive | 0.485 µM (active) | inactive | inactive | inactive | inactive |  | inactive |  | inactive | inactive
